Assay outcomes: PubChem, several laboratories
Shn3 3UTR inh: inhibitors of Schnurri-3 3'UTR reporter in osteoblasts. inhibition, % at 12.5 µM. AID 588674. Clone20 osteoblast Shn3 3'UTR firefly luciferase, 24 h. 360,000 compounds, 0.52% hits;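 active = mean inhibition of at least 75% with every replicate also reaching 75%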;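 note: 0% = median of neutral control wells and 100% = pilot-screen positive control compound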
Gli-Sufu antag: antagonists of Gli-Sufu signaling; AID 588413; inhibition, % at 5 µM; Sufu-KO-LIGHT fibroblasts, Gli luciferase reporter luminescence; 340,000 compounds, 0.74% hits;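 active = inhibition above about 55%, limit read from the data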;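 note: 0% = DMSO-treated cells and 100% = wells with medium but no cells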
Mdm2-MdmX inh: disrupts the human Mdm2-MdmX interaction; SaOS-2 split-luciferase Mdm2/MdmX complementation, luminescence; O15151+Q00987; inhibition, % at 8 µM; 330,000 compounds, 3% hits;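 active = inhibition of at least 50% at 8 µM in the primary screen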
Target sequence (O15151 whole entry, looked up): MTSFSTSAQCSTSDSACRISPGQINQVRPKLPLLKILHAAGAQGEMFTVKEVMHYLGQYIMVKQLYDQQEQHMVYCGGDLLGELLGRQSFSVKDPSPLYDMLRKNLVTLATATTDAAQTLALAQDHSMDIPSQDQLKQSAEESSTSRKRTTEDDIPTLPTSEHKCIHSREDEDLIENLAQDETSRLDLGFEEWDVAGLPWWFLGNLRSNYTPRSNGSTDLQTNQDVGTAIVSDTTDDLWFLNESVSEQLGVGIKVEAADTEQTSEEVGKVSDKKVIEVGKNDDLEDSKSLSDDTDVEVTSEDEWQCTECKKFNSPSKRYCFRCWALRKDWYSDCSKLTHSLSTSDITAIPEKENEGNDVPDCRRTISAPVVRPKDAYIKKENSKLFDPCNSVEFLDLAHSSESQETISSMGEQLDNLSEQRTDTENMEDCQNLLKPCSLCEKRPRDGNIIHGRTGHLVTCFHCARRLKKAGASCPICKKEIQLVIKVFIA
Target sequence (Q00987 whole entry, looked up): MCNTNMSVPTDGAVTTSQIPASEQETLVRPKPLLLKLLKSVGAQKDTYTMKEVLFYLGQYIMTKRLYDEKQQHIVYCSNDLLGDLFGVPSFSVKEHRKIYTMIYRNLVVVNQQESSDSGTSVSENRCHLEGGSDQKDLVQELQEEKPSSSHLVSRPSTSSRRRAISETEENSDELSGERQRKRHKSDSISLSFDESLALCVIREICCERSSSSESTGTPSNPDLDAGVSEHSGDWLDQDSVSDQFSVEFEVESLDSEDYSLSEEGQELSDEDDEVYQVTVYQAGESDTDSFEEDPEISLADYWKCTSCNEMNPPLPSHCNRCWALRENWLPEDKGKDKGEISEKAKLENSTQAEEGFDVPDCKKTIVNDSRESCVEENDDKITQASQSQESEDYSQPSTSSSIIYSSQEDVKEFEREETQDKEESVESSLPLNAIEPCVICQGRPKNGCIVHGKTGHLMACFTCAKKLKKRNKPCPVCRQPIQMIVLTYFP
697 NFkB inh: lowers PMA/ionomycin-induced NF-kB signal in 697 B cells; 697 B-cell NF-kB luciferase reporter, 16 h; AID 435022; 330,000 compounds, 0.33% hits; inhibition, % at 4 µM; in the data active = inhibition above about 35%
Jurkat NFkB inh: inhibitors of the PMA/ionomycin-induced NF-kB reporter in Jurkat cells; 330,000 compounds, 0.53% hits; PMA/ionomycin-induced NF-kB luciferase reporter, luminescence; inhibition, % at 4 µM; in the data active = inhibition above about 50%
697 NFkB conf: lowers PMA/ionomycin-induced NF-kB signal in 697 B cells; inhibition, % at 4 µM; shares compounds with 697 NFkB inh; 697 B-cell NF-kB luciferase, 16 h; 2,000 compounds, 35% hits; in the data active = inhibition mostly above about 28%, no sharp cut-off; inactive = mostly below about 22%
* hit, by the source's call; . = not tested or not shown. Hits are enriched below; roughly 3.8% of the tested compounds scored in any of these assays.

SMILES	Shn3 3UTR inh	Gli-Sufu antag	Mdm2-MdmX inh	697 NFkB inh	Jurkat NFkB inh	697 NFkB conf
CC(NC(=O)c1cc2cc(Br)ccc2oc1=N)c1ccccc1 (centres undefined)	13.6	-1.3	32.4	9.1	4.6	.
CCOc1ccc(-c2cc(CCCC(=O)NCCc3ccc(OC)c(OC)c3OC)no2)cc1	53.6	14.4	-2.9	37.0*	-10.5	9.6
CCOC(=O)c1nn(-c2ccc3c(c2)CCN3C(C)=O)cc1O	-43.6	-64.5	31.4	36.3*	-31.9	22.5
N/C(=N\OC(=O)c1cccc(F)c1)c1ccccn1	-0.6	-68.0	-84.8	-165.6	-112.8	.
COc1ccc(C(=O)OCC2CC(c3ccccc3)=NO2)cc1OC (centres undefined)	-3.8	1.5	-34.6	15.1	-15.7	.
O=C(CCCN1C(=O)c2ccccc2C1=O)NCc1ccc(F)cc1	6.7	-8.2	10.9	-8.4	-4.0	.
CCOc1ccc(NC(=O)CCCc2cc(-c3ccc(OCC)cc3)on2)cc1	11.5	8.4	-7.0	39.8*	-16.0	40.2*
Cc1[nH]nc(-c2cccnc2)c1N=NN(C)C	-5.0	24.5	.	.	.	.
Cc1ccccc1CS(=O)(=O)Cc1ccc(C(=O)NCCc2ccccc2)o1	-6.1	-4.9	39.7	-19.5	10.5	.
CCCc1ccc(Oc2coc3cc(OCC(=O)Nc4ccccc4C)ccc3c2=O)cc1	8.5	13.2	8.8	-18.0	15.3	.
COCCn1c(-c2ccc(Cl)cc2Cl)nc2c(c(=O)c3ccccc3n2C)c1=O	16.7	17.0	30.1	41.0*	25.2	13.7
Cc1nc2ccccn2c1-c1csc(NCc2ccco2)n1	69.0	24.2	21.4	-28.6	11.5	.
O=[N+]([O-])c1ccc(N2CCCCC2)cn1	-1.3	-6.1	12.0	-13.1	-3.5	.
CCc1ccccc1NC(=O)CN(C)C(=O)Cn1ncc(Cl)c(Cl)c1=O	63.9	9.7	.	.	.	.
O=C(c1ccccc1Cl)N1CCNCC1	6.2	-27.6	17.9	-7.0	-7.3	.
N=c1c(C(=O)NC2CCCC2)cc2c(=O)n3ccccc3nc2n1CCN1CCOCC1	.	-46.0	33.1	49.0*	1.7	50.5*
Fc1ccc(-c2nc3c4ccccc4ccn3c2Cc2cccc(Cl)c2)cc1	-0.6	.	.	.	.	.
COCCN1C(=O)/C(=C/c2ccc(Oc3ccc([N+](=O)[O-])cn3)c(OC)c2)SC1=Nc1ccccc1	-21.7	6.2	18.8	49.5*	29.6	24.4
CCc1sc(C(=O)Nc2cccc(-n3cnnn3)c2)cc1C	0.0	19.3	30.9	36.9*	23.2	39.2*
O=C(O)c1ccccc1-c1ccccc1C(=O)Nc1ccc2c(c1)CCC2	-5.6	0.9	0.8	0.0	-8.8	.
COc1ccc(Nc2nnc(-c3ccc(O)cc3)c3ccccc23)cc1C(N)=O	8.7	-6.3	-2.1	39.0*	-2.9	22.7
CCOc1ccccc1NC(=O)CCC(=O)Nc1nnc(C2CCCCC2)s1	-0.1	44.2	4.3	-7.2	2.4	.
Cc1ccc(C(=O)NC(=S)Nc2ccc(-c3cc4ccccc4oc3=O)cc2)c(C)c1	47.8	4.4	21.8	36.0*	9.7	9.2
COc1ccc(Nc2nc(N3CCOCC3)nc(N3CCOCC3)n2)cc1	9.2	48.4	27.2	7.9	-9.6	.
CC1CCN(C(=O)c2cc3nc(-c4ccccc4)cc(-c4ccccc4)n3n2)CC1	20.0	12.2	44.2	35.1*	15.1	14.9
SMILES	Shn3 3UTR inh	Gli-Sufu antag	Mdm2-MdmX inh	697 NFkB inh	Jurkat NFkB inh	697 NFkB conf
Cc1ccc2oc(/N=C(\N)NC(=O)C3CC3)nc2c1	2.6	-93.0	8.1	-264.8	-23.1	-325.1
COc1ccc(-n2cnc(=S)[nH]c2=S)cc1	-4.6	0.2	.	.	.	.
O=C1C(Cc2ccc(Br)cc2)SC(=Nc2ccccc2)N1c1ccccc1 (centres undefined)	3.8	-7.5	-5.9	-7.5	0.7	.
COc1ccccc1/C=C1\SC(=S)N(CCC(=O)Nc2cccc(O)c2)C1=O	-0.2	20.2	3.2	35.2*	-12.4	31.1*
CC1(C)CC(=O)C=C(c2ccccc2-c2ccc(S(C)(=O)=O)cc2)C1=O	-29.9	.	.	.	.	.
O=C(/C=C/Nc1ccc(F)cc1Br)c1ccccc1	-6.9	-18.7	19.8	-343.5	-47.3	-124.0
COc1ccc(-c2cc(-c3ccccc3)c(C#N)c(SCC(=O)O)n2)cc1	-8.5	10.3	0.6	-19.5	-24.1	.
CCOC(=O)c1c(C)[nH]c(C)c1S(=O)(=O)NCC(=O)Nc1ccccn1	-26.7	2.7	11.5	-12.3	-8.9	.
CCc1nc2c(OCC(=O)C(C)(C)C)cccn2c1N(C)C(=O)CC(C)C	-4.4	.	.	.	.	.
O=C(NCc1ccccn1)c1ccc(CNS(=O)(=O)c2ccc(F)cc2)cc1	-20.8	-8.5	-20.2	-9.9	-17.4	.
COc1ccc(C(=O)OCC(=O)c2ccc3c(c2)NC(=O)CO3)cc1S(=O)(=O)N1CCOCC1	-26.4	-2.4	20.7	14.8	-1.3	.
CCC(=O)N1CC2(CC(c3cccc(NC(=O)COc4ccc(Cl)cc4)c3)=NO2)C[C@@H]1C(N)=O (some centres undefined)	.	.	0.4	0.0	-4.7	.
O=C(CCSc1nnc2scc(-c3ccccc3)n12)NCc1ccc2c(c1)OCO2	1.9	-3.9	-2.7	6.5	-2.4	.
CCCC(C(=O)NC(C)(C)C)N(CC1CCCO1)C(=O)CNS(=O)(=O)c1ccc(F)cc1 (centres undefined)	12.6	0.5	12.2	17.1	-3.2	.
Cc1cc(S(=O)(=O)Nc2ccc(C(=O)NCC(c3ccco3)N(C)C)cc2)ccc1F (centres undefined)	10.1	4.1	-12.9	11.7	7.7	.
CC(=O)CCC(=O)CNC(=O)CC[C@H]1O[C@@H](n2ccc(=O)[nH]c2=O)[C@H](O)[C@@H]1O	16.9	.	.	.	.	.
CC1(c2nnc(-c3cccc(Cl)c3)o2)CC(c2cccc(Cl)c2)=NO1 (centres undefined)	-13.8	-11.5	27.2	37.3*	32.5	37.2*
COc1ccc(OC)c(-c2nnc(SCC(=O)N3CCCC3)o2)c1	2.0	-7.0	12.7	5.6	16.5	.
COc1cc(NC(=O)c2ccco2)c(OC)cc1NC(=O)c1cc(OC)c(OC)c(OC)c1	7.8	11.2	48.6	41.0*	6.3	33.5*
COc1cccc(CNC(=O)CCNC(=O)C2CCN(S(=O)(=O)c3ccccc3)CC2)c1	-3.9	6.3	-9.1	14.4	-0.1	.
O=C(Nc1ccccc1O)c1ccc(NC(=O)C2CC2)cc1	-258.5	-39.6	18.2	-298.7	-37.6	-286.2
Oc1ccc(Oc2ccc3c(C(F)(F)F)cc(C(F)(F)F)nc3n2)cc1	26.2	8.1	5.2	46.1*	13.2	22.2
CCC1(c2ccc(Cl)cc2)NC(=O)N(CC(=O)NC2CCCC(C)C2C)C1=O (centres undefined)	11.1	1.2	-23.6	38.5*	22.4	-0.7
CC(C)(C)C(=O)NNC(=O)c1cnccn1	16.4	3.3	4.3	45.3*	0.5	10.2
C/C(=N\NC(=O)c1c(C)nc2ccccn12)c1ccccc1F	6.1	16.6	7.2	1.5	0.1	.
COc1ccc(N2CC(O)=C(c3nc4ccccc4s3)C2=N)cc1	23.4	6.5	7.5	-114.1	-33.9	.
Cc1ccc(CN2CC(C(=O)Nc3nc(C)cs3)CC2=O)cc1 (centres undefined)	64.6	.	.	.	.	.
